We go through five compounds from PubChem BioAssay (NCATS).

Records with an inconclusive call do not appear. Active and inactive are the calls of the source. Unless noted, the call rests on the fitted dose curve.

The nature of test [1]: Primary qHTS for Huh7 cytotoxicity: counterscreen for inhibitors of MERS-S pseudotyped particle cell entry (AID 1479147). To be noted: outcome: dose series up to 57.1 µM unless noted. Background: qHTS replaces the single test concentration by a dilution series.
A short description of test [2]: Primary qHTS for inhibitors of MERS-S pseudo-typed particle cell entry (AID 1479149). Further: nearly all actives have a fitted effect of over 60% in size. On activity change, negative = inhibition: on the % scale 0 is the no-effect control and ±100 the full control effect. The settings on record: outcome: dose series up to 57.1 µM unless noted.
The nature of test [3]: Primary qHTS for Vero E6 cytotoxicity: counterscreen for inhibitors of SARS-S pseudo-typed particle cell entry (AID 1479150). The settings on record: outcome: dose series up to 57.1 µM unless noted.
Test [4] can be described thus: Cytotoxicity counterscreen for inhibitors of SARS-CoV-2 cell entry (AID 1645845). Further: nearly all actives have a fitted effect of over 50% in size. The settings on record: outcome: dose series up to 57.1 µM unless noted. The method in brief: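 HEK293-ACE2 cells (Expi293F stably expressing human ACE2) seeded overnight, then compound for 1 h plus 48 h at 37C. Viability as ATP content by luminescence; normalized to wells with cells and media-only wells.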
(The purpose of a counterscreen is to sort out artefacts and off-target activity.)

In test [5] the target is Glutathione peroxidase 1 (Homo sapiens) (UniProt P07203). As to the kind of experiment: Primary qHTS Assay for Inhibitors of Recombinant Selenoprotein Glutathione Peroxidase 1 (GPX1) (AID 1845191; active means well fitted inhibition curve with a large enough effect; further: on the % scale 0 is the no-effect control and ±100 the full control effect; nearly all actives have a fitted effect of over 65% in size). The method in brief: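 GR-coupled assay: compounds preincubated 30 min at room temperature with GPX1, then reaction started with CHP; final 10 nM GPX1, 1 mM GSH, 0.5 mM CHP, 0.5 mM NADPH, 100 nM GR, 0.01% BSA, pH 7.5 Tris buffer. NADPH fluorescence (340/450 nm) read at 0 and 15 min.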

Test [6] in a line: Primary qHTS to identify inhibitors of SARS-CoV-2 cell entry (AID 1645846). Further: nearly all actives have a fitted effect of over 45% in size. The settings on record: SARS-CoV-2 pseudovirus cell entry assay, luminescence; activity change, negative = inhibition: at 57.1 µM (top of the series) unless noted. The method in brief: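 Data are normalized to wells receiving SARS-CoV-2-S pseudoparticles and those given bald particles. Entry signal was luciferase luminescence in stable hACE2 Expi293F cells, 48 hr post-infection, after 1 hr compound pretreatment.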

The target in test [7] is Phospholipid hydroperoxide glutathione peroxidase GPX4 (Homo sapiens) (UniProt P36969). As to the kind of experiment: Primary qHTS Assay for Inhibitors of Recombinant Selenoprotein Glutathione Peroxidase 4 (GPX4) (AID 1845192; active means well fitted inhibition curve with a large enough effect; further: nearly all actives have a fitted effect of over 65% in size). The method in brief: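 GR-coupled assay: recombinant GPX4 preincubated 30 min with compound at room temperature; final 200 nM GPX4, 1 mM GSH, 0.5 mM cumene hydroperoxide, 0.5 mM NADPH, 100 nM GR, 0.01% BSA, pH 7.5 Tris. NADPH fluorescence (340/450 nm) read at 0 and 15 min.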
Phospholipid hydroperoxide glutathione peroxidase GPX4 (Homo sapiens), sequence (P36969 whole entry, looked up): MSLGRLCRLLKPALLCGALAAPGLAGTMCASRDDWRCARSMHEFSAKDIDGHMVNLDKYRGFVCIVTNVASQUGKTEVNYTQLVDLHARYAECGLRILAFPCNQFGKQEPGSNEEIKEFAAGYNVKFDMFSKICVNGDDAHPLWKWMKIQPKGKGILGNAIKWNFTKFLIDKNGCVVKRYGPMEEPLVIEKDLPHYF

Glutathione peroxidase 1 (Homo sapiens), sequence (P07203 whole entry, looked up): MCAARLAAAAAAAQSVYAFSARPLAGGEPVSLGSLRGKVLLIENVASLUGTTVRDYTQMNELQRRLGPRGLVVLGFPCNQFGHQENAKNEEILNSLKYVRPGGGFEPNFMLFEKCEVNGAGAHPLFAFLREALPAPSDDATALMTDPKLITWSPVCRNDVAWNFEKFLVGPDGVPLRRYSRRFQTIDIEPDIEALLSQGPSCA

Regarding `CCN1C[C@@]2(COC)C3[C@@H](OC)C4[C@@H]1[C@@]3(C1C[C@]3(O)[C@H](OC(=O)c5ccccc5)C1[C@]4(OC(C)=O)[C@@H](O)[C@@H]3OC)[C@@H](OC)C[C@H]2O` (stereo partly drawn), the Potency entry in test [1], in test [2], in test [3], in test [4] and in test [5] was “inactive” throughout.
For `CC(C)N[C@@H]1CCn2c(=O)[nH]c3cccc(c32)[C@H]1O`, the Potency entry in test [1], in test [2], in test [3], in test [4], in test [6] and in test [5] was “inactive” each time.
`CCOC(=O)[C@@H](N)CS`: the Potency result in test [1], in test [2], in test [3] and in test [4] was “inactive” in each case. In addition, the activity change, negative = inhibition in test [6] is -29%.
Take `CCCCCCCCCCCCNCCNCCNCC(=O)O`: the Potency entry in test [1], in test [2], in test [3], in test [4], in test [5] and in test [7] was “inactive” in each case. Moreover, the activity change, negative = inhibition in test [6] was -24.3% [at 27.1 µM].
For the compound `N=C1CCCN1Cc1[nH]c(=O)[nH]c(=O)c1Cl`, the Potency result in test [1], in test [2], in test [3] and in test [4] was “inactive” in each case. Further, the activity change, negative = inhibition in test [6] is -1.38%.
